We go through twelve compounds from PubChem BioAssay AID720690 (Broad Institute, 2013).

Potency and affinity values are given separately. Calls of active or inactive are those of the source.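 Rule for the calls: active = every repeat run showing a signal drop whose fitted half-maximal concentration is at most twice the top tested concentration; inconclusive = repeat runs disagree, or flat partial drop, or poor fit; inactive = the rest.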

The experiment can be described thus: general mammalian cell viability loss – activator set, cherry-pick, cytotoxicity control for miR-122 modulator project, dose response (AID 720690).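 Note: 0% = neutral control wells and -100% = MG132 cytotoxic control wells.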 As to conditions: HEK293T viability, CellTiter-Glo luminescence, 48 h; series mostly up to 26 µM; activity change, negative = cytotoxicity: at the top concentration.
For the compound `CNC(=O)C[C@H]1CC[C@@H]2[C@H](COc3ccc(NC(=O)Nc4ccccc4OC)cc3C(=O)N2C)O1`, the “activity change, negative = cytotoxicity” value is -0.263% (inactive).

As for `C/C=C/c1ccc([C@H]2[C@H](CO)N[C@@H]2CN(CC)C(=O)c2cccnc2)cc1`, the “activity change, negative = cytotoxicity” value is -12.1% (inactive). Regarding `CC(C)C(=O)Nc1ccc2c(c1)C(=O)N(C)[C@H]1CC[C@@H](CC(=O)NCc3ccccc3F)O[C@H]1CO2`, the “activity change, negative = cytotoxicity” value was -2.13% [at 23.5 µM] (inactive). To `CCS(=O)(=O)Nc1ccc2c(c1)C(=O)N(C)[C@@H]1CC[C@@H](CC(=O)NCCCN3CCOCC3)O[C@@H]1CO2` belongs -12.1% (inactive); to `C[C@H](CO)N1C[C@H](C)[C@@H](CN(C)Cc2ccc(Oc3ccccc3)cc2)Oc2ncc(-c3cncnc3)cc2C1=O`, -8.03% (inactive).

As for `COCC(=O)N(C)C[C@@H]1[C@H](c2ccc(-c3ccccc3)cc2)[C@@H](CO)N1C(C)=O`, the “activity change, negative = cytotoxicity” value is -14.3% (inactive). Regarding `C=CCc1ccccc1OCC(O)CN1CCN(CCN2C(=O)c3cccc4cccc(c34)C2=O)CC1` (configuration not stated), the “activity change, negative = cytotoxicity” value is 2.13% (inactive).

`COCC(=O)N(C[C@@H]1[C@@H](c2ccccc2)[C@H](CO)N1C(=O)NC(C)C)C(C)C`: the “activity change, negative = cytotoxicity” value is 2.09% (inactive).

Regarding `CN(C[C@H]1N[C@@H](CO)[C@H]1c1ccc(-c2ccccc2)cc1)C(=O)C1CCC1`, the “activity change, negative = cytotoxicity” value is -13.6% (inactive). In the case of `CCNC(=O)Nc1ccc2c(c1)C(=O)N(C)[C@H]1CC[C@H](CC(=O)NCc3ccccc3F)O[C@H]1CO2`, the “activity change, negative = cytotoxicity” value is -5.41% (inactive).

On to `CC(C)NC(=O)N1C[C@@H]2[C@H](c3ccccc31)[C@@H](CO)N2C(=O)c1cccnc1`, for which the “activity change, negative = cytotoxicity” value was -8.5% [at 23.5 µM] (inactive).

Turning to `C[C@@H]1CN([C@H](C)CO)S(=O)(=O)c2ccc(C3=CCCC3)cc2O[C@@H]1CN(C)C(=O)c1ccc(F)cc1`, the “activity change, negative = cytotoxicity” value was -21.9% (inactive).
